DT40 TDP1 CPT: growth inhibition of DT40 Tdp1-/-;hTDP1 cells with camptothecin (screen for TDP1 inhibitors); chicken DT40 Tdp1-/-;hTDP1 cells + 20 nM CPT, ATP luminescence, 48 h; Potency, µM (series often up to 46.2 µM), usual class: inhibitors; 420,000 compounds, 12% hits; AID 686979; further: nearly all actives have a fitted effect of over 55% in size
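Cell growth measured by CellTiter-Glo luminescence after a minimum 48 h, 37 C compound exposure with 20 nM CPT in Tdp1-knockout DT40 cells stably expressing hTDP1, seeded 400/well; qHTS titration format.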
IL-1B inflam inh: inflammasome signaling inhibition, IL-1 beta readout; 360,000 compounds, 4.7% hits; activity change, % at 57.5 µM; THP-1 LPS/ATP IL-1B secretion, AlphaLISA, 16 h; hits give low values; AID 743279; in the data active means activity change below about -50%; inconclusive means mostly about -30% to -49%
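THP-1 cells pretreated 1 hr with compounds (up to 57.5 uM final), then stimulated with LPS (250 ng/mL final) plus ATP (1.25 mM final); secreted IL-1B measured by AlphaLISA after 16 hr, decreased signal indicating inhibition.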
Giardia killer: Giardia lamblia killing; Giardia lamblia trophozoite viability; 340,000 compounds, 0.15% hits; activity change, % at 7.66 µM, hits read low; in the data active means activity change below about -80%; inconclusive means between about -30% and that limit;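 further: parasites exposed to compound for two days anaerobically before the ATP read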
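ATP-content bioluminescence gauges trophozoite survival. Cells (100/well) receive compound and incubate anaerobically for 48 hrs at 37 deg C; detection reagent follows for 15-30 min at room temperature.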
TDP1 block: blocks human tyrosyl-DNA phosphodiesterase 1; Q9NUW8; recombinant TDP1, AlphaScreen DNA substrate cleavage; Potency, µM (top dose mostly 130 µM), hits mostly inhibitors; 350,000 compounds, 0.28% hits; further: nearly all actives have a fitted effect of over 40% in size
Target sequence (Q9NUW8 whole entry, looked up): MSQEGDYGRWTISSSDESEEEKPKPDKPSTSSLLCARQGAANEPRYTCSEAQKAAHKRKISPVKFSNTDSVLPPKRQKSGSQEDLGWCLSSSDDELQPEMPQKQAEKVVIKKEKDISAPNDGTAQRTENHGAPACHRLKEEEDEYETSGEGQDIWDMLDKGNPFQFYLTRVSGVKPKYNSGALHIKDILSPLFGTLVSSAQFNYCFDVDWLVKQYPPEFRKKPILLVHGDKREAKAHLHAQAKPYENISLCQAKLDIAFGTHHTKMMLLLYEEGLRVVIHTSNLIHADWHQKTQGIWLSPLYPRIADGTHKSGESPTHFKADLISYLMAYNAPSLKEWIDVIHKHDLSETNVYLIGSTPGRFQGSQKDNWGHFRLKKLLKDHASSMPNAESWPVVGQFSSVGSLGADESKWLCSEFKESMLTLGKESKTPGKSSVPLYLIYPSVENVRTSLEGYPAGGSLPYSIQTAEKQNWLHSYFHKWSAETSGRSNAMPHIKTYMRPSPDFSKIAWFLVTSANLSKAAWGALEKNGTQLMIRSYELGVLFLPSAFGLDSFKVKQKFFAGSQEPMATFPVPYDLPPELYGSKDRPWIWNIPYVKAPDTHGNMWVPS
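E. coli-derived human Tdp1, 1 nM final. Cpd preinc 15 min RT; substrate 15 nM final, 5 min RT; AS bead mix 10 ug/ml final, 10 min RT. Signal loss = tyrosine-FITC cleavage. No-enzyme wells = max signal.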
ELG1 DNA repair: blocks ELG1-dependent DNA repair in HEK293T cells | HEK293T ELG1-luciferase reporter, luminescence, 16 h; DNA damage induced by 5-fluorouridine | Potency, µM (doses to about 46.1 µM), hits mostly inhibitors | 330,000 compounds, 2.3% hits; further: nearly all actives have a fitted effect of over 55% in size
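Cells (2,000 per well) received 5-fluorouridine plus test compound or DMSO and were incubated 16 hr at 37 °C, 5% CO2. Luciferase activity was read by luminescence 30 min after ONE-Glo addition; signal suppression marked inhibition of damage-induced ELG1 function.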
DT40 TDP1 no CPT: qHTS for Inhibitors of human tyrosyl-DNA phosphodiesterase 1 (TDP1): qHTS in cells in absence of CPT. 420,000 compounds, 15% hits. DT40 Tdp1-/- hTDP1 cells, no CPT, ATP luminescence, 48 h. Potency, µM (doses to about 46.2 µM), hits mostly inhibitors. AID 686978, 2013; further: nearly all actives have a fitted effect of over 55% in size
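Readout: luminescence from CellTiter-Glo after 30 min in the dark at RT. Cells: DT40 Tdp1-/- with stable hTDP1, 400/well. Exposure: compounds alone, ≥48 hr, 37 °C.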
A number is an active result; - = inactive; ? = inconclusive; . = not tested or not shown; [ ] = remark or other dose. The list is not random: actives were taken first. Their share in the collection is about 19%. Unless noted, the call rests on the fitted dose curve; in most records, active means well fitted curve in the direction sought with a large enough effect; inconclusive means small, poorly fitted or top-dose-only effect, or another doubt; inactive means no such curve, though single readings can be large; an effect the other way counts as inactive or inconclusive.

SMILES | DT40 TDP1 CPT | IL-1B inflam inh | Giardia killer | TDP1 block | ELG1 DNA repair | DT40 TDP1 no CPT
OCCNc1nc(-c2ccccc2)c2cc(Cl)ccc2n1 | - | - | - | - | - | -
CCn1cc(S(=O)(=O)c2ccccc2)c(=O)c2cc(F)c(N3CCCC3)cc21 | 21µM | . | . | - | . | ?
CC(C)[C@H](NC(=O)[C@H](CC(=O)O)NC(=O)CNC(=O)[C@@H](N)CCCN=C(N)N)C(=O)O | . | . | . | - | . | .
CCOC(=O)c1c(C)oc2nc(C)nc(N3CCN(c4ccc(C(C)=O)cc4)CC3)c12 | 5.8µM | . | . | - | . | 2.91µM
Cc1c(C(=O)NCc2ccccc2Cl)sc2nc(-c3ccc(F)cc3)cn12 | ? | . | . | - | . | 16µM
CC(C)Cn1[nH]c2c3c(ccc2c1=O)C(=O)c1ccccc1C3=O | 23µM | - | ? | - | ? | 16µM
Cc1ccc(C2c3[nH]c4ccccc4c3CCN2C(=O)CSCc2ccc(F)cc2)cc1 (stereo not given) | ? | . | . | - | . | 23.1µM
CCn1c(SCC(=O)c2cc(OC)ccc2OC)nc2c1c(=O)n(C)c(=O)n2C | . | . | . | - | - | .
O=C(NCCCN1CCOCC1)c1ccc(Cl)c([N+](=O)[O-])c1 | - | - | - | . | . | -
CS/C(N)=N/N=C/c1cc(C)ccc1O | - | - | ? | - | ? | ?
Cc1ccc(OCC(=O)Nc2ccc(O)c(-c3nc4ccccc4o3)c2)cc1 | 12µM | - | - | - | - | ?
O=c1c(-c2cc(F)cc(F)c2)nc2cncnc2n1-c1ccccc1 | - | . | . | . | . | -
CCC(Sc1nc(-c2ccc(F)cc2)nc2c1Cc1c(CO)cnc(C)c1O2)C(=O)Nc1ccc(F)cc1 (stereo not given) | - | . | . | - | . | -
N#Cc1c(-c2ccc(F)cc2)c(-c2ccc(F)cc2)nn(CCO)c1=O | 4.6µM | - | - | . | . | 3.3µM
Cc1ccc(C)[n+](CC(=O)N2CCCCC2)c1 | - | - | - | - | - | -
Cc1cc(C)c(NC(=O)CN2C(=O)C3(SCC(=O)N3c3ccc(F)cc3)c3ccccc32)c(C)c1 (stereo not given) | ? | . | . | - | . | ?
O=C(/C=C/c1cn(-c2ccccc2)nc1-c1ccccc1)Nc1ccc(C(=O)O)cc1 | ? | - | - | - | ? | ?
CCN(CC)S(=O)(=O)c1cccc(NC(=O)COC(=O)c2cc(C)oc2C)c1 | - | - | - | - | 21µM | ?
Cc1ccc(C)c(N2CCN(C3=C(c4ccccc4)C(=O)c4ccccc43)CC2)c1 | 7.31µM | . | . | - | . | 16.4µM
Cc1ccc(-c2nn(-c3ccccc3)cc2C(=O)N2CCN(c3ccccn3)CC2)cc1 | ? | ? | - | - | ? | 29µM
COCCn1nnnc1C(c1cccs1)N1CCN(c2cc(C)ccc2C)CC1 (stereo not given) | ? | -53 | - | - | ? | ?
O=c1cc(-c2ccccc2)[nH]c2ccccc12 | 0.52µM | - | - | - | ? | 0.92µM
COc1cccc(Cn2cnc3c(N)c(C)c(C)cc32)c1 | - | - | - | - | - | -
CCOCCCNC(=O)C(c1ccc(OC)cc1)N(Cc1cccs1)C(=O)c1ccc(NC(C)=O)cc1 (stereo not given) | 8.2µM | . | . | - | . | 12µM
CC(NS(=O)(=O)OCC(Cl)(Cl)Cl)c1ccc(C(C)(C)C)cc1 (stereo not given) | 16µM | -72 | - | . | - | ?
SMILES | DT40 TDP1 CPT | IL-1B inflam inh | Giardia killer | TDP1 block | ELG1 DNA repair | DT40 TDP1 no CPT
Cc1c(C(=O)N(C)C)sc2c1c(=O)n(-c1ccc(F)cc1)c(=O)n2Cc1cc(=O)n2ccccc2n1 | - | . | . | - | . | -
O=C(CCS(=O)(=O)c1cccc2nonc12)Nc1ccc(F)cc1F | - | . | . | - | . | -
Cc1cc(=O)n2nc(N3CCC(C(=O)NCc4ccccc4F)CC3)sc2n1 | - | - | - | - | - | -
COc1ccccc1CNC(=O)Cn1ccc2cc(S(=O)(=O)N3CCCC3)ccc21 | - | - | - | - | - | -
COc1cc(CNCCc2c[nH]c3ccccc23)ccc1OCc1ccccc1F | 18µM | -57 | - | - | - | ?
O=C(c1[nH]c2ccccc2c1Sc1ccc(Cl)cc1)N1CCCCC1 | ? | . | . | - | . | ?
CCCCCC[N+](C)(C)CC/C=C1/c2ccccc2Sc2ccc(Cl)cc21 | 7.3µM | - | - | - | - | 5.8µM
Cc1cccc(Cn2c(=O)n(CC3CCC(C(=O)N4CCOCC4)CC3)c(=O)c3sccc32)c1 (stereo not given) | 23µM | . | . | - | . | 18µM
CCC(C)C(=O)Nc1nc(C)c(-c2csc(Nc3cc(Cl)ccc3OC)n2)s1 (stereo not given) | 14.6µM | - | - | - | ? | 10.3µM
COc1ccc(/C=C2/SC(=O)N(CCC(=O)Nc3ccc(C)cc3)C2=O)cc1OC | . | . | . | - | - | .
Cc1ccc(NC(=O)c2ncn(CCCN(CCCn3cnc(C(=O)Nc4ccc(C)c(C)c4)n3)Cc3ccc4[nH]ccc4c3)n2)cc1C | ? | - | - | . | . | 15µM
NNC(=S)NC1CC2CC1C1C=CCC21 (stereo not given) | 9.2µM | - | - | - | - | ?
COCCN(CCOC)c1nc(-c2ccccc2)nc2ccccc12 | ? | ? | - | . | 26µM | ?
CC(C)CO/N=C1/C[C@@H](O)[C@@H](O)[C@@H]2[C@H]3C(=O)N(c4ccc(F)cc4F)C(=O)[C@@H]3CC[C@@H]12 | . | . | . | -[21 µM] | . | .
CN(CC(=O)Nc1cccc(F)c1)C(=O)c1ccc(-c2cccc(C(F)(F)F)c2)o1 | ? | - | - | . | 0.29µM | ?
COc1ccc(-c2cc(C(F)(F)F)nc(SCC(=O)N(C)Cc3ccccc3)n2)cc1 | 23.1µM | . | . | - | . | ?
CN(C)C(=O)Cn1c(SCC(=O)NCc2ccc3c(c2)OCO3)nc2ccccc21 | - | - | - | - | - | -
O=c1cnnc(N/N=C/C2CC=CCC2)[nH]1 (stereo not given) | - | - | - | - | - | -
CCCNC(=O)C1(C)CCCN(Cc2cc3ccccc3o2)C1 (stereo not given) | 16µM | - | . | . | . | 23µM
O=C(NCC(c1ccco1)N1CCOCC1)C1CCCCC1 (stereo not given) | - | - | - | . | - | -
CCC(C)NCCOc1ccccc1C (stereo not given) | - | - | - | ? | - | -
